# From PubChem BioAssay AID651725 (National Center for Advancing Translational Sciences (NCATS), 2012)
# The campaign covered roughly 360,000 compounds. About 2,000 (0.56%) were called active. About 2% were inconclusive and are not listed. The full list was thinned out, with actives kept by preference. Values without a mark were called inactive. No stated cut-off is given here; in the data, active means activity change below about -65%; inconclusive means mostly about -30% to -63%; inactive means weaker than that.
# Biological target: Homeobox protein SIX1 (Homo sapiens) + Protein phosphatase EYA2 (Homo sapiens) (UniProt Q15475+O00167)
# Test: qHTS Assay for Inhibitors of the Six1/Eya2 Interaction
# Details: AlphaScreen GST-Six1/His-Eya2 binding, biochemical; active compounds read low
# Procedure, shortened: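 Homogeneous AlphaScreen proximity assay pairing GST-Six1 with His-tagged Eya2 (added as 5X mix: 250 nM and 500 nM) in 50 mM Tris pH 8.0, 300 mM NaCl, 1 mM TCEP. Glutathione donor and nickel acceptor beads; 1 h, 37 °C, dark.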
# On the % scale 0 is the no-effect control and ±100 the full control effect.
# Sequence of Homeobox protein SIX1 (Homo sapiens) + Protein phosphatase EYA2 (Homo sapiens) (O00167 whole entry, looked up): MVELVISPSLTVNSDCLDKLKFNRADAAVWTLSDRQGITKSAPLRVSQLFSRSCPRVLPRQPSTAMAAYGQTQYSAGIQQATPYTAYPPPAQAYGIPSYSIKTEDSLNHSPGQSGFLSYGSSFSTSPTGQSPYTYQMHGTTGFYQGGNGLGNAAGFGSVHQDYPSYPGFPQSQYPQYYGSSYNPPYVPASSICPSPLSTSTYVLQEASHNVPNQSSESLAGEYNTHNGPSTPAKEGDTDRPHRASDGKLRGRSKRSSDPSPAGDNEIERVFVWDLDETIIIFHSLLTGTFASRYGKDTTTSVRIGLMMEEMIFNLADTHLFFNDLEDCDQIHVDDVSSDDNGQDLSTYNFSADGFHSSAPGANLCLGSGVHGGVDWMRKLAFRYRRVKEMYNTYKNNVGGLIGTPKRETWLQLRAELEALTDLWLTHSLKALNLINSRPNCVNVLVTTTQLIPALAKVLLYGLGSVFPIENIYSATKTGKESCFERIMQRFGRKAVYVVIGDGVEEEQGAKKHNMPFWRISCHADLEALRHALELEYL
# Sequence of Homeobox protein SIX1 (Homo sapiens) + Protein phosphatase EYA2 (Homo sapiens) (Q15475 whole entry, looked up): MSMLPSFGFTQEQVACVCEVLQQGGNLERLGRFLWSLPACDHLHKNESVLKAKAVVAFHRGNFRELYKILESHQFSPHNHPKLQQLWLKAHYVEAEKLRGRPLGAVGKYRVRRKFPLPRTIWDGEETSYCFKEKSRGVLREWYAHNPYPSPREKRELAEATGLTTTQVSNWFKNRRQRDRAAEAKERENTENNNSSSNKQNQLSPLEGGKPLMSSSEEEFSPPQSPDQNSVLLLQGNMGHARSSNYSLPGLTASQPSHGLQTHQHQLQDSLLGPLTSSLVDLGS
row,Structure (SMILES),activity change
1,Cc1ncc(CO)c(/C=N/NC(=O)c2cccc(S(=O)(=O)N3CCCC3)c2)c1O,-82.4% (active)
2,CN(C)C=NC(=O)c1cccn1-c1ncc(C(F)(F)F)cc1Cl,7.6%
3,O=[N+]([O-])c1cccc(S(=O)(=O)NCc2ccccn2)c1,-5.71%
4,CCN(CC)CCNCC(=O)Nc1ccc(Oc2ccccc2)cc1,-5.73%
5,Cc1cc(OC(=O)c2ccc(Cl)cc2)cc(=O)n1C,-92.4% (active)
6,O=S(=O)(NCCOc1cccc2cccnc12)c1ccc(F)cc1,6.83%
7,Cc1c(Cl)c([N+](=O)[O-])nn1Cc1ccc(C(=O)N/N=C\c2cc(Cl)ccc2O)o1,-71.9% (active)
8,O=C(NC1CCCCC1)C(c1cc2ccccc2o1)n1c(=O)c(-c2ccco2)nc2ccccc21 (stereo not drawn),6.65%
9,C=CCC[C@H](CCCCC)OC(=O)/C=C/[C@H](O)[C@@H](O)C[C@@H](O)CC=C,9.69%
10,O=C(N/N=C/c1ccccc1O)/C(=C/c1ccccc1)CCO,-80.4% (active)
11,O=C(Nc1ccccc1F)C1C2C=CC3(O2)C1C(=O)N(c1cccnc1)C3C(=O)NC1CCCCC1 (stereo not drawn),4.1%
12,COc1ccc2c(c1)c(C(=O)N/N=C/c1cccs1)c(C)n2C,-4.11%
13,O=C(C[C@H]1CC[C@@H](NC(=O)c2ccncc2)[C@@H](CO)O1)NCC1CC1,8.47%
14,CCOC(=O)c1cc2cc(OC)ccc2n1C1CCN(C)CC1,1.46%
15,CCN(CC)CCn1c(/N=C/c2cc(Br)ccc2O)nc2ccccc21,4.55%
16,Cc1ccc(NC(=O)CSc2nnc(CNC(=O)c3ccccc3F)o2)cc1Cl,8.8%
17,COc1cc(/C=C/CO)cc(OC)c1O[C@@H]1O[C@H](CO)[C@@H](O)[C@H](O)[C@H]1O,5%
18,Cc1cc(OCc2cc(C(=O)NCc3cc(C(C)C)no3)no2)cc(C)c1Cl,14%
19,CC/C(O)=N\S(=O)(=O)c1ccc(N=NN(C)C)cc1,0%
20,O=C(OCN1C(=O)c2ccccc2C1=O)/C(=C\c1ccco1)NC(=O)c1ccccc1,-1.79%
21,O=S(=O)(NCc1ccccc1)c1ccc(S(=O)(=O)N2CCCC2)cc1,0%
22,O=C(Nc1cccnc1)c1cc2cc(Br)ccc2oc1=O,17.5%
23,CCCCNS(=O)(=O)c1ccc2nc(SCC(=O)Nc3cc(C)cc(C)c3)[nH]c2c1,-4.15%
